Results as given in PubChem BioAssay AID1159580 (chemical genetic matrix, 2015).
Hit rate of the full screen: of about 5,500 compounds, about 2,000 (36%) were called active. About 18% were inconclusive and are not listed. Rule as the data show it: active = normalized growth mostly below about 0.91 (no sharp cut-off); inconclusive = no clear call, values can overlap the other calls; inactive = mostly above about 0.92. This is one part of the list.

Assay: chemical genetic growth profiling, strain panel (AID 1159580);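 also: tested at 20 µM; growth read once vehicle control cultures reached saturation at 30 °C; 1 = growth at the plate median or of vehicle wells; lower values mean less growth of the strain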
Conditions: growth OD

Measured: normalized growth

Cc1cc(/C=C/c2ccc3cc(N(C)C)ccc3[n+]2C)c(C)n1-c1ccccc1
inactive: S. cerevisiae deletion strains, locus YJR066W, strain TOR1, hits give low values 0.948 | S. cerevisiae deletion strains, locus YKL068W, hits give low values 1.03 | S. cerevisiae deletion strains, locus YKL085W, strain MDH1 (second series), hits give low values 1.03 | S. cerevisiae deletion strains, locus YKL085W, strain MDH1, hits give low values 1.03 | S. cerevisiae deletion strains, locus YKR001C, strain vps1, hits give low values 0.987 | S. cerevisiae deletion strains, locus YKR026C, strain gcn3, hits give low values 1.01 | S. cerevisiae deletion strains, locus YKR091W, strain srl3, hits give low values 1.02 | S. cerevisiae deletion strains, locus YLL001W, strain dnm1, hits give low values 0.934 | S. cerevisiae deletion strains, locus YLL041C, strain sdh2, hits give low values 1.03 | S. cerevisiae deletion strains, locus YLR039C, strain RIC1, hits give low values 0.703 | S. cerevisiae deletion strains, locus YLR102C, strain apc9, hits give low values 1.01 | S. cerevisiae deletion strains, locus YLR113W, strain HOG1, hits give low values 1.02 | S. cerevisiae deletion strains, locus YLR258W, strain gsy2, hits give low values 0.986 | S. cerevisiae deletion strains, locus YLR262C, strain YPT6, hits give low values 0.776 | S. cerevisiae deletion strains, locus YLR268W, strain sec22, hits give low values 0.919 | S. cerevisiae deletion strains, locus YLR330W, strain CHS5, hits give low values 1 | S. cerevisiae deletion strains, locus YLR357W, strain rsc2, hits give low values 1.09 | S. cerevisiae deletion strains, locus YLR370C, strain arc18, hits give low values 0.986 | S. cerevisiae deletion strains, locus YLR371W, strain rom2, hits give low values 1.02 | S. cerevisiae deletion strains, locus YLR384C, strain iki3, hits give low values 1 | S. cerevisiae deletion strains, locus YML032C, strain rad52, hits give low values 0.947 | S. cerevisiae deletion strains, locus YML120C, strain ndi1, hits give low values 0.93 | S. cerevisiae deletion strains, locus YML124C, strain tub3, hits give low values 1.02 | S. cerevisiae deletion strains, locus YMR078C, strain ctf18, hits give low values 1.02 | S. cerevisiae deletion strains, locus YMR205C, strain PFK2, hits give low values 1.04 | S. cerevisiae deletion strains, locus YMR223W, strain ubp8, hits give low values 0.949 | S. cerevisiae deletion strains, locus YMR231W, strain pep5, hits give low values 1.01 | S. cerevisiae deletion strains, locus YNL183C, strain NPR1, hits give low values 0.962 | S. cerevisiae deletion strains, locus YNL250W, strain rad50, hits give low values 1.02 | S. cerevisiae deletion strains, locus YNL271C, strain bni1, hits give low values 1.02 | S. cerevisiae deletion strains, locus YNL298W, strain CLA4, hits give low values 1.01 | S. cerevisiae deletion strains, locus YNL322C, strain KRE1 (second series), hits give low values 1.01 | S. cerevisiae deletion strains, locus YNR049C, strain mso1, hits give low values 1.01 | S. cerevisiae deletion strains, locus YOL012C, strain htz1 0.461 | S. cerevisiae deletion strains, locus YOL147C, strain pex11, hits give low values 0.999 | S. cerevisiae deletion strains, locus YOR001W, strain rrp6, hits give low values 0.954 | S. cerevisiae deletion strains, locus YOR061W, strain CKA2, hits give low values 0.909 | S. cerevisiae deletion strains, locus YOR069W, strain VPS5, hits give low values 0.995 | S. cerevisiae deletion strains, locus YOR136W, strain idh2, hits give low values 0.997 | S. cerevisiae deletion strains, locus YOR144C, strain elg1, hits give low values 1 | S. cerevisiae deletion strains, locus YOR184W, strain ser1, hits give low values 0.928 | S. cerevisiae deletion strains, locus YOR231W, strain MKK1, hits give low values 1.01 | S. cerevisiae deletion strains, locus YOR290C, strain snf2, hits give low values 0.947 | S. cerevisiae deletion strains, locus YOR316C, strain cot1, hits give low values 1.01 | S. cerevisiae deletion strains, locus YPL078C, strain atp4, hits give low values 0.96 | S. cerevisiae deletion strains, locus YPL240C, strain hsp82, hits give low values 1.01 | S. cerevisiae deletion strains, locus YPL256C, strain CLN2, hits give low values 1.02 | S. cerevisiae deletion strains, locus YPR119W, strain clb2, hits give low values 1.01 | S. cerevisiae deletion strains, locus YPR141C, strain kar3, hits give low values 1.04 | S. cerevisiae deletion strains, locus YPR163C, strain tif3, hits give low values 1.01 | S. cerevisiae deletion strains, locus YPR167C, strain met16, hits give low values 0.989
active: S. cerevisiae deletion strains, locus YKL160W, strain elf1, hits give low values 0.829 | S. cerevisiae deletion strains, locus YKL190W, strain CNB1, hits give low values 0.692 | S. cerevisiae deletion strains, locus YLL026W, hits give low values 0.926 | S. cerevisiae deletion strains, locus YLR027C, strain aat2, hits give low values 0.909 | S. cerevisiae deletion strains, locus YLR058C, strain SHM2, hits give low values 0.887 | S. cerevisiae deletion strains, locus YLR221C, strain rsa3, hits give low values 0.905 | S. cerevisiae deletion strains, locus YLR262C, strain YPT6 (second series), hits give low values 0.717 | S. cerevisiae deletion strains, locus YLR320W, strain mms22, hits give low values 0.797 | S. cerevisiae deletion strains, locus YLR342W, strain FKS1 (second series), hits give low values 0.774 | S. cerevisiae deletion strains, locus YLR342W, strain FKS1, hits give low values 0.832 | S. cerevisiae deletion strains, locus YLR418C, strain cdc73, hits give low values 0.385 | S. cerevisiae deletion strains, locus YML016C, strain PPZ1, hits give low values 0.906 | S. cerevisiae deletion strains, locus YMR058W, strain fet3, hits give low values 0.863 | S. cerevisiae deletion strains, locus YMR125W, strain sto1, hits give low values 0.819 | S. cerevisiae deletion strains, locus YMR129W, hits give low values 0.874 | S. cerevisiae deletion strains, locus YMR307W, strain GAS1, hits give low values 0.583 | S. cerevisiae deletion strains, locus YNL067W, strain RPL9B, hits give low values 0.842 | S. cerevisiae deletion strains, locus YNL071W, strain lat1, hits give low values 0.762 | S. cerevisiae deletion strains, locus YNL128W, strain TEP1, hits give low values 0.202 | S. cerevisiae deletion strains, locus YNL153C, strain GIM3, hits give low values 0.709 | S. cerevisiae deletion strains, locus YNL209W, strain ssb2, hits give low values 0.848 | S. cerevisiae deletion strains, locus YNL233W, strain BNI4, hits give low values 0.749 | S. cerevisiae deletion strains, locus YNL248C, strain rpa49, hits give low values 0.714 | S. cerevisiae deletion strains, locus YNL307C, strain MCK1, hits give low values 0.863 | S. cerevisiae deletion strains, locus YNL322C, strain KRE1, hits give low values 0.686 | S. cerevisiae deletion strains, locus YNR052C, strain pop2, hits give low values 0.731 | S. cerevisiae deletion strains, locus YOL006C, strain TOP1, hits give low values 0.382 | S. cerevisiae deletion strains, locus YOR070C, strain gyp1, hits give low values 0.91 | S. cerevisiae deletion strains, locus YOR080W, strain dia2, hits give low values 0.892 | S. cerevisiae deletion strains, locus YOR083W, strain WHI5, hits give low values 0.804 | S. cerevisiae deletion strains, locus YOR106W, strain vam3, hits give low values 0.754 | S. cerevisiae deletion strains, locus YOR265W, strain rbl2, hits give low values 0.92 | S. cerevisiae deletion strains, locus YOR270C, strain vph1, hits give low values 0.728 | S. cerevisiae deletion strains, locus YPL051W, strain arl3, hits give low values 0.914 | S. cerevisiae deletion strains, locus YPL106C, strain sse1, hits give low values 0.468 | S. cerevisiae deletion strains, strain wtn01, hits give low values 0.775 | S. cerevisiae strains, strain wild type, hits give low values 0.484
